Laboratory results published in PubChem BioAssay AID1578 (Sanford-Burnham Center for Chemical Genomics, 2009).
Among all 290,000 compounds or so, about 3,000 (1%) were called active. The entries come from a sample that favours actives as a whole. A number with no mark means an inactive call. Rule as the data show it: active = inhibition mostly above about 36% (no sharp cut-off); inactive = mostly below about 34%.

Assay: inhibition of NOD1-driven NF-kB reporter – cell-based, luminescence, uHTS, primary screen (AID 1578);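 also: HEK-293T reporter cells stimulated with the NOD1 agonist gamma-tri-DAP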
Details: NOD1-driven NF-kB luciferase reporter cells, at 4 µM, hits give high values

| SMILES | inhibition |
| --- | --- |
| Oc1c(C=NCc2ccc(F)cc2)[nH]c2ccc(Br)c(Cl)c12 | -16.1% |
| N#C/C(=C(/O)COC(=O)c1ccccc1O)c1nc2ccccc2s1 | 16.3% |
| COCCn1nnnc1C(CC(C)C)N1CCN(c2ccccc2)CC1 (configuration not stated) | -24.8% |
| CCn1c2ccccc2c2cc(/C=N/NC(=O)c3ccccc3)ccc21 | 41.4% |
| OC(CNCC1COc2ccccc2O1)COc1ccc(Cl)cc1 (configuration not stated) | -12.2% |
| COc1cc(OC)cc(-n2nnnc2SCC(=O)Nc2nc3c(s2)CCCC3)c1 | -3.7% |
| C/C(=N/NC(=O)c1ccc(C)s1)c1cccnc1 | -53.1% |
| CC(=O)CCSc1ncnc2sc(-c3ccccc3)cc12 | -75.9% |
| Cc1ccc(CNC(=O)CCS(=O)(=O)c2cc3c(cc2Cl)NC(=O)CO3)o1 | -10.7% |
| CC(C)(C)c1ccc(Oc2ccc(N)cn2)cc1 | 65.9% (active) |
| Cn1nnnc1SCC(=O)Nc1nc(-c2ccc(F)c(F)c2)cs1 | -20.9% |
| COCCn1c(C)cc(C2=NNC(=Nc3ccccc3F)SC2)c1C | 65.1% (active) |
| COc1ccc(OC)c(NC(=O)C2CCN(c3ncccn3)CC2)c1 | -1.7% |
| COc1cc(/C=C(\C#N)C(=O)Nc2ccccc2)ccc1OCCN1CCOCC1 | -28.7% |
| CCOC(=O)c1c(C)[nH]c(C(=O)O)c1C | 7.9% |
| CCN1CNC(=S)N(c2cccc(C)c2)C1 | -5.8% |
| CCOC(=O)c1c(-c2ccc(C)o2)csc1NC(=S)NC(=O)c1cccs1 | 36.4% |
| O=C(N/N=C/c1ccccn1)c1ccc(NC(=O)c2cccc([N+](=O)[O-])c2)cc1 | -22.2% |
| O=C(O)c1cccc(Nc2ccc([N+](=O)[O-])cn2)c1 | -19.2% |
| COc1ccc(-c2c(C#N)c(N)nc(Sc3ccc(Cl)cc3)c2C#N)cc1 | -0.6% |
| Cc1ccc2c(c1)Oc1ccc(NC(=O)CCl)cc1C(=O)N2 | 103% (active) |
| O=C1c2ccccc2C(=O)c2c1cccc2-n1nnc2ccccc21 | 3.1% |
| CCn1c(SCC(=O)N/N=C(\C)c2ccncc2)nnc1-c1ccccc1 | 58.5% (active) |
| CC(C)(C)n1nc2c(c1NC(=O)c1cc(Cl)ccc1[N+](=O)[O-])CS(=O)(=O)C2 | 19.5% |
| COc1ccc(C(=O)/C(C#N)=N/Nc2ccc([N+](=O)[O-])cc2)cc1 | 82.5% (active) |
| CCN(CC)S(=O)(=O)c1cc(NC(=O)Cn2cnc3ccccc3c2=O)ccc1C | -1.6% |

| SMILES | inhibition |
| --- | --- |
| Cc1ccc(OC(=O)c2ccncc2)c(C)c1 | -45.8% |
| CCCC(C)NC(=O)c1cc(Cl)ccc1OC (configuration not stated) | -0.3% |
| COc1ccc2[nH]c3c(c2c1)CC(C)NC3=O (configuration not stated) | 87% (active) |
| Cc1ccccc1C(=O)N1CCN(C(c2ccccc2)c2ccccc2)CC1 | -1.2% |
| Cn1nc([N+](=O)[O-])c(C(C#N)c2ccccn2)c(Cl)c1=O (configuration not stated) | -21.4% |
| Cc1ccc(SCc2cc(=O)[nH]c(/N=C(\N)Nc3cccc4ccccc34)n2)cc1 | -11.6% |
| Cc1cc(C)nc(-n2nc(C)c(Br)c2Nc2ccc(Br)cc2)n1 | -10.9% |
| Cc1ccc(Nc2ccccc2N)cc1 | 59.7% (active) |
| CCCCC1S/C(=N/N=C/c2ccc(OC)cc2)N(Cc2ccc(OC)cc2)C1=O (configuration not stated) | 75.2% (active) |
| CCC(=O)Nc1ccc(N2CCCCC2)cc1 | 0.2% |
| Cc1ccccc1N1CCN(C(=O)c2ccccc2NC(=O)C2CC=CCC2C(=O)O)CC1 (configuration not stated) | -15.8% |
| COCc1cc(NCc2ccc(Cl)cc2)nc(C)n1 | 21% |
| CCOC(=O)C1=C(CC)Nc2ccccc2N=C1NC(=O)c1oc2ccccc2c1C | 56.6% (active) |
| Fc1ccc(CNCC2CCCO2)cc1 (configuration not stated) | 2.2% |
| CCCCCCCCCCCC(=O)NC(C(=O)O)C(O)c1ccccc1 (configuration not stated) | 55.2% (active) |
| CC(=O)Nc1cccc(NC(=O)CSc2nc3ccccc3o2)c1 | 43.3% |
| Cc1ccc(Nc2nc(N)nc(CSc3nccn3C)n2)c(C)c1 | -29.9% |
| CS(=O)(=O)c1ccc2nc(NC(=O)c3ccc(NS(=O)(=O)c4ccc(F)c(F)c4)cc3)sc2c1 | -2.4% |
| O=C(Nc1ccc(Cl)cc1)c1sccc1-n1cccc1 | -13% |
| CCO[C@@H]1OC(C(=O)N2CCN(C)CC2)=C[C@H](c2csc3ccccc23)[C@H]1CCCO | -18% |
| O=CNCCc1nc2ccccc2n1CCc1ccccc1 | 15% |
| Cc1ccccc1OCc1nc2ccccc2c(=O)n1/N=C/c1ccco1 | 31.5% |
| Cc1cc(C)nc(N/N=C/c2ccccc2OCc2ccccc2)n1 | -24.5% |
| CCC1Oc2ccc(C)cc2N(CC(=O)N(Cc2ccncc2)Cc2ccco2)C1=O (configuration not stated) | -36.7% |
| CCOC(=O)c1sc2ccccc2c1OC(=O)c1ccccc1OC | 46.4% |
| CN(C)C(=O)Nc1ccccc1CC[N+](=O)[O-] | -28.5% |
